The panel holds about 79,000 compounds, 15% with a hit somewhere; the sample as a whole holds those more often. Rule as the data show it: active = growth inhibition above about 70%; inactive = the rest.
Assays:
[1] = NCI Yeast Anticancer Drug Screen. Data for the rad50 strain (AID 155);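 also: 0% = growth of vehicle-only cultures of the same strain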; settings: S. cerevisiae rad50 strain growth inhibition; at 50.0 µM; hits give high values
Outline: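 A DNA repair-deficient yeast mutant serves as the test organism; compound-induced growth inhibition is calculated against vehicle-treated cells.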

[2] = NCI Yeast Anticancer Drug Screen. Data for the mec2-1 strain (AID 157); settings: S. cerevisiae mec2-1 strain, at 50.0 µM, hits give high values
Outline: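 Mutant yeast (mec2-1) grown with compound; growth inhibition relative to vehicle control reported.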

[3] = NCI Yeast Anticancer Drug Screen. Data for the sgs1 mgt1 strain (AID 161);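 also: 0% = growth of cultures given vehicle only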; settings: S. cerevisiae sgs1 mgt1 strain, at 50.0 µM, hits give high values
Outline: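 Growth of a repair-deficient yeast mutant was monitored after compound treatment and expressed as inhibition relative to vehicle-treated cultures.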

[4] = NCI Yeast Anticancer Drug Screen. Data for the cln2 rad14 strain (AID 165);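 also: 0% = growth equal to vehicle treated cultures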; settings: S. cerevisiae cln2 rad14 strain, at 50.0 µM, hits give high values
Outline: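 Readout is yeast growth inhibition versus vehicle-treated controls, using a strain with cln2 and rad14 alterations exposed to compound.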

[5] = NCI Yeast Anticancer Drug Screen. Data for the bub3 strain (AID 167); settings: S. cerevisiae bub3 mutant strain, at 50.0 µM, hits give high values
Outline: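 Inhibition values come from growth of compound-treated mutant yeast normalised to vehicle-treated controls.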

[6] = NCI Yeast Anticancer Drug Screen. Data for the mlh1 rad18 strain (AID 175); settings: S. cerevisiae mlh1 rad18 strain growth inhibition; at 50.0 µM; hits give high values
Outline: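 Genetically defined yeast (DNA repair-deficient) exposed to compounds; growth inhibition determined relative to vehicle.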

Measured: growth inhibition

COc1cc(O)c(C(=O)C2Cc3ccccc32)c(OC)c1 (configuration not stated)
inactive: [1] -20.6% | [2] 12.5% | [3] 24.1% | [4] 21.6% | [5] 9.1% | [6] 41.8%

OC1(Cc2ccccn2)CCCc2ccccc21 (configuration not stated)
inactive: [1] 7.5% | [2] 9.55% | [3] -1.95% | [4] -15.3% | [5] -8.45% | [6] 4.95%

Cc1cc(N=[N+]=[N-])c2cc3c(cc2n1)OCO3
inactive: [1] -32.2% | [2] -7.5% | [3] -0.4% | [4] -39% | [5] 5.65% | [6] 14%

CCOC#CCCOCc1ccccc1
inactive: [1] -28.9% | [2] -46.2% | [3] -5.25% | [4] -1.65% | [5] -11% | [6] -16.6%

O=C(N=C1SCCN1C(=O)C(C(F)(F)F)C(F)(F)F)C(C(F)(F)F)C(F)(F)F
inactive: [1] -20.6% | [2] -3.5% | [3] 4.95% | [4] 28.4% | [5] 2.3% | [6] -36.9%

CCN(CC)CCSC(=O)c1ccc([N+](=O)[O-])cc1
inactive: [1] 20.1% | [2] 7.7% | [3] 15.6% | [4] 19.8% | [5] 38.5% | [6] 8.1%

N/N=C(\Cc1ccccc1)NN=C(N)N
inactive: [1] 13.6% | [2] -11.2% | [3] 14.8% | [4] 20.1% | [5] -9.45% | [6] 20.3%

CC1(C)OC(=O)CC2(C)OC12 (configuration not stated)
inactive: [1] -8% | [2] -52.3% | [3] -11.2% | [4] -16.4% | [5] -5.9% | [6] -19.2%

CCCCCC/C(C)=C/CCC(C)=O
inactive: [1] 12.4% | [2] 4.15% | [3] 14.8% | [4] 11.3% | [5] 4.7% | [6] -0.25%

Cc1c2c(c(C)c3c1C(=O)c1cc4c(cc1C3=O)OCO4)OC(C)O2
inactive: [1] -10.5% | [2] -15.5% | [3] -18.6% | [4] -28.4% | [5] -47.7% | [6] -18.6%

Nc1nc(-c2cccc([N+](=O)[O-])c2)c(N=Nc2ccc(Br)cc2)s1
inactive: [1] 10.3% | [2] 12.4% | [3] 23.1% | [4] 15.8% | [5] -3.25% | [6] 5.95%

COc1ccc(C(C#N)NC23CC4CC(CC(C4)C2)C3)cc1OC (configuration not stated)
inactive: [1] -11.8% | [2] -19.8% | [3] -25.1% | [4] -15.2% | [5] -56.2% | [6] -19.5%

COC(=O)/C=C/c1cccc([N+](=O)[O-])c1
inactive: [1] -3.55% | [2] -2.25% | [3] 20.7% | [4] -48.8% | [5] -0.7% | [6] -18.3%

COc1c2occc2c(S(=O)(=O)O)c2ccc(=O)oc12
inactive: [1] -12.5% | [2] 4.05% | [3] 6.45% | [4] 3.75% | [5] -40.6% | [6] 2.7%

S=C(Nc1ccccc1)N1CCN(c2ccccc2Cl)CC1
inactive: [1] 10.7% | [2] -1.65% | [3] 8.25% | [4] -33.9% | [5] -2.15% | [6] 13.1%

CC(=O)OCC1C(=O)OCC1C(=O)N1Cc2cc3ccccc3nc2C1 (configuration not stated)
inactive: [1] -10.6% | [2] -1.55% | [3] 13.7% | [4] -18.9% | [5] 31.2% | [6] -9.85%

CC1(C)CCCC(C)(C)C1=NO
inactive: [1] -20.2% | [2] -5.6% | [3] -9.75% | [4] 12.4% | [5] 5.75% | [6] 22.9%

CSc1ccc2c(cc1=O)[C@@H](NC(C)=O)CCc1cc(O)c(O)c(O)c1-2
inactive: [1] 7.1% | [2] 12.3% | [3] 18.1% | [4] 4.85% | [5] 17.4% | [6] 22.8%

Nc1nc(N)nc(SCCO)n1
inactive: [1] -25.1% | [2] 1.55% | [3] -14.1% | [4] -44.8% | [5] -4.75% | [6] -8.45%

CC(=O)OC(NC(=O)c1cc(C)cc(C)c1)c1ccncc1 (configuration not stated)
inactive: [1] -2.05% | [2] -3.05% | [3] -0.75% | [4] -8.1% | [5] 4.6% | [6] 1.25%

CC(=O)Nc1ccc2c(c1)C(=O)c1cc(Cl)ccc1-2
inactive: [1] 0.25% | [2] -6.05% | [3] 5.75% | [4] -28.1% | [5] -2.05% | [6] -9.35%

O=C(C(Cl)=C(N1CCOCC1)N1CCOCC1)C(Cl)Cl
inactive: [1] -37.9% | [2] -18.4% | [3] -57.5% | [4] -15.8% | [5] -32.9% | [6] -34.6%

CCCCNc1ccc(Cl)cc1
inactive: [1] 0.75% | [2] -5.4% | [3] -16.7% | [4] -27.9% | [5] -15.5% | [6] -15.6%

NC(Cc1ccccc1)C(=O)NCC(=O)Oc1ccc([N+](=O)[O-])cc1 (configuration not stated)
inactive: [1] 36.5% | [2] 20.4% | [3] 20.1% | [4] 18.1% | [5] 2.35% | [6] 23.1%

CCc1nc(-c2ccccc2)nc2c1nc(-c1ccc(C)cc1)n2Nc1ccccc1
inactive: [1] 0.85% | [2] 6.05% | [3] -2.95% | [4] -0.25% | [5] -4.45% | [6] 20.9%

O=C(O)CCCCCCCCCC(=O)O
inactive: [1] -15.1% | [2] -17.5% | [3] 0% | [4] -24.9% | [5] -7.7% | [6] 9.05%

N#CCCC(=O)c1ccccc1
inactive: [1] -1.5% | [2] -19.1% | [3] -1.15% | [4] -2.65% | [5] 5.15% | [6] 16.9%

O=C(CCl)Nc1cc(Cl)c(Cl)cc1Cl
inactive: [1] 32.4% | [2] 21.8% | [3] 58.1% | [4] 2.75% | [5] 64.8% | [6] 37%

CC1(C)OC2(C)CCC1C1C2N1C(=O)Nc1cccc(Cl)c1 (configuration not stated)
inactive: [1] -4.05% | [2] -13.8% | [3] -2.25% | [4] -2.45% | [5] -7.9% | [6] -18.5%

Cc1ccc(-c2cc(=S)n(-c3ccccc3)c3nc(=S)n(-c4ccccc4)c(N)c23)cc1
inactive: [1] 14.4% | [2] 24.4% | [3] 18.1% | [4] -12.9% | [5] 23.8% | [6] 25.9%

CCC(C)C1(C)OC1C(=O)OC (configuration not stated)
inactive: [1] -2.7% | [2] -31.6% | [3] -42.4% | [4] 22.1% | [5] -41% | [6] 4.55%

CCN(CC)CCS(=O)(=O)CCS(=O)(=O)CCN(CC)CC
inactive: [1] 18.5% | [2] 10.9% | [3] 25.2% | [4] 25.2% | [5] 4.4% | [6] 14.2%

CC1(c2ccc(Cl)cc2)NC(=O)N(CC(=O)Nc2ccccc2)C1=O (configuration not stated)
inactive: [1] 7.1% | [2] 13.9% | [3] 2.65% | [4] -7.95% | [5] -12.1% | [6] 14.2%

CC(C)CNc1ncnc2[nH]ncc12
inactive: [1] -1.75% | [2] -6.2% | [3] -3.55% | [4] -3.35% | [5] 1.2% | [6] -6.2%

CC(=O)Nc1ccc(C2C(C(=O)Nc3ccccc3)=C(C)NC(C)=C2C(=O)Nc2ccccc2)cc1
inactive: [1] 17.1% | [2] -2.6% | [3] 12.7% | [4] 11.2% | [5] 32.5% | [6] -2.2%

COc1ccc2cc1Oc1ccc(cc1)C[C@@H]1c3cc(c(OC)cc3CCN1C)Oc1c(OC)c(OC)cc3c1[C@@H](C2)N(C)CC3
inactive: [1] 33% | [2] -20.8% | [3] 18.6% | [4] -2.7% | [5] 21.9% | [6] 31.2%

CC1(CC2(C)SCCCS2)SCCCS1
inactive: [1] -1.1% | [2] -7.55% | [3] 10.7% | [4] -2.35% | [5] -5.8% | [6] 7.8%
